The record followed here is PubChem BioAssay AID652141 (The Scripps Research Institute Molecular Screening Center, 2013).

Hit rate of the full screen: of about 5,600 compounds, about 4,500 (80%) were called active. So high a share suggests a set chosen from earlier hits. A selection follows. A number with no mark means an inactive call. No stated cut-off is given here; in the data, active means inhibition above about 10%; inactive means the rest.

This assay is described as follows: inhibition of coupled GDH and TPI enzymes – biochemical, fluorescence, high throughput, artefact control for M. tuberculosis FBA inhibitor project (AID 652141). Conditions: GDH-TPI coupled enzyme counterscreen, at 1 µM, active compounds read high. Background: The purpose of a counterscreen is to sort out artefacts and off-target activity.
In the case of `CCOC(=O)c1[nH]c2ccc(OC)cc2c1NC(=O)CCN1CCN(Cc2ccccc2)CC1`, the inhibition (usually the relative decrease from the control value, in per cent) is -6.9%.
Take `Cc1cccc2c1-c1sc(C(=O)NCCCN3CCc4ccccc4C3)cc1CO2`: the inhibition is -4.07%.
As for `COCCNc1nc(-n2nc(C)cc2C)nc2sc3c(c12)CCCC3`, the inhibition was 97.7% (active).
The value for `Cc1ccc(C2Nc3cccc4cccc(c34)N2)cc1` was 137% (active).
`CCc1cc(=O)oc2c(C)c(OCC(=O)N3CC[C@@]4(O)CCCC[C@H]4C3)ccc12`: the inhibition was 99.4% (active).
The value for `Cc1cc(=O)n2[nH]c(-c3cccc(Cl)c3)cc2n1` was 82.4% (active).
Consider `NC(=O)C1CCN(C(=O)COc2ccc3c4c(c(=O)oc3c2)CCC4)CC1`, for which the inhibition was -5.33%.
The value for `CN1C(=O)c2ccc(NC(=O)c3c(F)c(F)c(F)c(F)c3F)cc2C1=O` was 651% [above what the read-out allows, likely interference] (active).
The value for `CCNC(=S)Nc1ccc2c(c1)c(=O)n(C)n2Cc1ccc(Cl)cc1` was -3.99%.
Take `O=C1C(=O)N(c2ccccc2)C(c2ccccc2)C1c1ccccc1` (stereo unspecified): the inhibition was 0.69%.
On to `CC(C)CN1CCNC(=O)C1CC(=O)N(C)CC1CCOCC1` (stereo unspecified), for which the inhibition was 106% (active).
In the case of `Nc1nc2n(n1)C(c1ccco1)CC(c1ccc(Cl)c(Cl)c1)N2` (stereo unspecified), the inhibition was 199% (active).
Take `O=C1CC2(CCCCC2)Oc2ccc(OCC(=O)N3CCOCC3)cc21`: the inhibition was 0.92%.
`Cc1ccc(-n2c(=O)c(C#N)cc3c(=O)n4ccccc4nc32)cc1C`: the inhibition is 19.5% (active).
Turning to `O=C(NCc1cccc(Cl)c1)C1=CC=CN2CCS(=O)(=O)N=C12`, the inhibition is -4.53%.
The value for `COc1ccc(C2CC(c3cccs3)=NN2c2ccc(F)cc2)cc1OC` (stereo unspecified) was 71.1% (active); that for `O=C(NCc1ccccc1)c1onc(CSc2nc3ccccc3[nH]2)c1C(=O)NCc1ccccc1` was 55.8% (active); that for `CC(Nc1nc(N2CCOCC2)nc2ccccc12)c1ccccc1` (stereo unspecified) was 31% (active).
The value for `COC(=O)c1c(-c2ccsc2)oc2ccc(-c3cc(OC)c(OC)c(OC)c3)cc12` was -4.81%.
Regarding `CCCCC(NS(=O)(=O)c1ccc(C)cc1)C(=O)Oc1ccc2c3c(c(=O)oc2c1)CCC3` (stereo unspecified), the inhibition is 68.4% (active).
The value for `CC[C@@H](C)[C@H](NC(=O)CCc1c(C)c2cc3c4c(oc3c(C)c2oc1=O)CCCC4)C(=O)O` was 83% (active); that for `COc1cccc(NC(=O)CN(C)CC(=O)Nc2ccc3c(c2)CCC3)c1` was 73.6% (active); that for `CCC(=O)Nc1ccc2nn(-c3ccc(F)cc3)nc2c1` was 70% (active).
In the case of `O=C(Nc1nncs1)c1ccccc1NS(=O)(=O)c1cccs1`, the inhibition was 115% (active).
The result for `C=CCn1cc(-c2cccc(C(F)(F)F)c2)cc(C#N)c1=O` reads -2.28%.
The value for `CCN1CCc2c(C#N)c(NCc3ccccc3)nc(NCCO)c2C1` was 139% (active); that for `Fc1ccc(N2N=C(c3cccs3)CC2c2ccco2)c(F)c1` (stereo unspecified) was -3.03%.
The value for `COc1ccc2sc(-c3ccc(N(C)C)cc3)c(-c3ccc4cc[nH]c4c3)c2c1` was 55.2% (active).
`CCc1c(C)nc2cc(-c3cccs3)[nH]n2c1=O`: the inhibition is 19.6% (active).
The result for `COc1cccc(NC(=O)CN(C)C(=O)/C=C/c2cc(OC)ccc2OC)c1` reads 82.6% (active).
For the compound `CS(=O)(=O)Nc1ccc(C2=NN(S(C)(=O)=O)C(c3cccs3)C2)cc1` (stereo unspecified), the inhibition is -3.93%.
Consider `N#Cc1c(N)n(CCOC(=O)c2ccc(Cl)cc2)c2nc3ccccc3nc12`, for which the inhibition was 27.5% (active).
The result for `Cc1cc(OCc2cc(C(=O)O)oc2C)c2c3c(c(=O)oc2c1)CCCC3` reads 89.5% (active); that for `CCOC(=O)N1CCC(NC(=O)c2cnn3ccccc23)CC1`, 33.9% (active).
As to `CN(CCOc1ccccc1)C(=O)c1cc(-c2ccco2)nc2ccccc12`, the inhibition was -2.35%.
For `OC[C@@H]1CN(Cc2cccs2)C[C@H](n2cnc3c(Nc4ccccc4)ncnc32)O1`, the inhibition was 64.2% (active).
The value for `COCc1cc(=O)n2[nH]c(C)c(-c3ccccc3)c2n1` was 39.7% (active); that for `O=C(O)/C=C/c1cn(-c2ccccc2)nc1-c1cccs1` was 76.6% (active); that for `Fc1ccc(COc2cccc(-c3n[nH]c(=S)o3)c2)cc1` was 137% (active).
For the compound `CN(C)c1ccc(/C=N/NC(=O)C(O)c2ccc(Br)cc2)cc1` (stereo unspecified), the inhibition was 64% (active).
The value for `CCCCOc1ccc(-c2nnc(-c3ccco3)o2)cc1` was 140% (active); that for `Cc1cc(OCC(=O)NCC(O)c2ccccc2)c2c(C)c(C)c(=O)oc2c1` (stereo unspecified) was 187% (active).
The result for `Brc1cnc2ccccc2c1N1CCCCC1` reads 60.2% (active); that for `CCOC(=O)c1c(-c2ccccc2)oc2ccc(OC(=O)N(C)C)cc12`, 164% (active); that for `COc1ccc2nc(-c3ccccn3)ccc2c1`, 93.8% (active).
In the case of `CC(C)=NN1C(=O)c2ccccc2NC1(C)C`, the inhibition was 121% (active).
As for `COc1ccc(-c2ccc(C(=O)NC(C)C)c3occc23)c(C)c1`, the inhibition was 86.3% (active).
The result for `COc1ccc(C2CC(c3cccs3)=NN2c2ccccc2)cc1` (stereo unspecified) reads 23.7% (active).
The value for `O=C(c1cc(-c2ccco2)nc2ccccc12)N(Cc1nnc(-c2ccc(Cl)cc2)o1)C1CC1` was 72.7% (active); that for `CCC(=O)Nc1c(S(=O)(=O)c2ccccc2)c2nc3ccccc3nc2n1Cc1ccccc1` was 150% (active); that for `CCCC1OC23CCCCC2C(C#N)(C#N)C1(C#N)C(=N)O3` (stereo unspecified) was -5.15%.
For the compound `CCOC(=O)c1c(-c2ccccc2)oc2ccc(OCC(N)=O)cc12`, the inhibition is 126% (active).
The result for `CCOC(=O)c1[nH]c2ccc(OC)cc2c1NC(=O)N1CCOCC1` reads 100% (active); that for `Cc1nn(-c2ccccc2)nc1C(=O)OCC(=O)N1CCCCC1C` (stereo unspecified), -3.64%; that for `Cc1nn(C)c(Oc2ccccc2)c1CCNS(=O)(=O)c1ccc(F)cc1`, 124% (active).
Regarding `COCCCn1c(C(=O)NC2CCCCC2)cc2c(=O)n3cccc(C)c3nc21`, the inhibition was 53.1% (active).
As to `COc1ccc(-c2oc3ncnc(NCCCO)c3c2-c2ccc(OC)cc2)cc1`, the inhibition was 39.6% (active).
The value for `CC12CCC(C(=O)N3CCN(c4ncccn4)CC3)(c3nc4ccccc4nc31)C2(C)C` (stereo unspecified) was 143% (active); that for `CCOC(=O)Cc1c(C)nc2c(C#N)c(C)nn2c1C` was 39.1% (active); that for `Cc1ccc(S(=O)(=O)N2CCN(C(=O)CSc3cc(C)ccc3C)CC2)c(C)c1` was 108% (active).
The value for `Cc1c(CCC(=O)O)c(=O)oc2cc(OCc3ccc(Br)cc3)ccc12` was 1.56%.
